The text below walks through data of PubChem BioAssay (EPA / NIEHS).

In test [1] the target is human IkappaB Kinase alpha (IKKa), CHUK (gene 1147) (UniProt O15111). The experiment in a line: NVS_ENZ_hIKKa: NovaScreen (NVS) Enzymatic Assay for human IkappaB Kinase alpha (IKKa) (AID 2283167). The method in brief: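 Cell-free recombinant human IKKa with fluorescent substrate, product separated by electrophoretic mobility shift; read 1 hour after dosing. Primary screen duplicate at 25 uM, actives then concentration-response up to 50 uM; loss of signal relative to DMSO.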
human IkappaB Kinase alpha (IKKa), CHUK (gene 1147), sequence (O15111 whole entry, looked up): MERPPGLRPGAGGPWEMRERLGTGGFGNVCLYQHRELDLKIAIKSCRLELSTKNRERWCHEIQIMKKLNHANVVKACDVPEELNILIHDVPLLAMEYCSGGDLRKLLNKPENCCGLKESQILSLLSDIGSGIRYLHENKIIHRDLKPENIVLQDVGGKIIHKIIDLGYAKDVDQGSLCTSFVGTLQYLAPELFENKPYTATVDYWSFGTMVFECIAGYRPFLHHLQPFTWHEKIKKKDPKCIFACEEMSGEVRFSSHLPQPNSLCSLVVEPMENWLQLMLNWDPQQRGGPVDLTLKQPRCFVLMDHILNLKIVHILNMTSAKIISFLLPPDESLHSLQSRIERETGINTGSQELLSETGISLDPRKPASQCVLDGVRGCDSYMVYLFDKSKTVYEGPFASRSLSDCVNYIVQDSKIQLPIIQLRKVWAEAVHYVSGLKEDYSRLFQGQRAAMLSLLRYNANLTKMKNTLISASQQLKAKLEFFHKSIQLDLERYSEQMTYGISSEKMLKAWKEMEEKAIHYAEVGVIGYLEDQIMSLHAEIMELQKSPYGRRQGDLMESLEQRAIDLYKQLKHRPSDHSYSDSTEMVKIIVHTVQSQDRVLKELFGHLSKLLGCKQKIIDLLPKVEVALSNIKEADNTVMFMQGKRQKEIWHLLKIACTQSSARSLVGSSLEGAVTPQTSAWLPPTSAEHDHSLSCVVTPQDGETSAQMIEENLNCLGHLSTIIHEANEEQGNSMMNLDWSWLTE

For test [2], the target named is human Insulin Receptor (InsR), INSR (gene 3643) (UniProt P06213). The experiment in a line: NVS_ENZ_hInsR: NovaScreen (NVS) Enzymatic Assay for human Insulin Receptor (InsR) (AID 2283168). In outline: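 Fluorescent substrate phosphorylation by recombinant kinase, product resolved by electrophoretic mobility shift, read 1 h after dosing. Screened in duplicate at 25 uM; hits (e.g., 30% inhibition) run in concentration-response to 50 uM; DMSO as baseline.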
human Insulin Receptor (InsR), INSR (gene 3643), sequence (P06213 whole entry, looked up): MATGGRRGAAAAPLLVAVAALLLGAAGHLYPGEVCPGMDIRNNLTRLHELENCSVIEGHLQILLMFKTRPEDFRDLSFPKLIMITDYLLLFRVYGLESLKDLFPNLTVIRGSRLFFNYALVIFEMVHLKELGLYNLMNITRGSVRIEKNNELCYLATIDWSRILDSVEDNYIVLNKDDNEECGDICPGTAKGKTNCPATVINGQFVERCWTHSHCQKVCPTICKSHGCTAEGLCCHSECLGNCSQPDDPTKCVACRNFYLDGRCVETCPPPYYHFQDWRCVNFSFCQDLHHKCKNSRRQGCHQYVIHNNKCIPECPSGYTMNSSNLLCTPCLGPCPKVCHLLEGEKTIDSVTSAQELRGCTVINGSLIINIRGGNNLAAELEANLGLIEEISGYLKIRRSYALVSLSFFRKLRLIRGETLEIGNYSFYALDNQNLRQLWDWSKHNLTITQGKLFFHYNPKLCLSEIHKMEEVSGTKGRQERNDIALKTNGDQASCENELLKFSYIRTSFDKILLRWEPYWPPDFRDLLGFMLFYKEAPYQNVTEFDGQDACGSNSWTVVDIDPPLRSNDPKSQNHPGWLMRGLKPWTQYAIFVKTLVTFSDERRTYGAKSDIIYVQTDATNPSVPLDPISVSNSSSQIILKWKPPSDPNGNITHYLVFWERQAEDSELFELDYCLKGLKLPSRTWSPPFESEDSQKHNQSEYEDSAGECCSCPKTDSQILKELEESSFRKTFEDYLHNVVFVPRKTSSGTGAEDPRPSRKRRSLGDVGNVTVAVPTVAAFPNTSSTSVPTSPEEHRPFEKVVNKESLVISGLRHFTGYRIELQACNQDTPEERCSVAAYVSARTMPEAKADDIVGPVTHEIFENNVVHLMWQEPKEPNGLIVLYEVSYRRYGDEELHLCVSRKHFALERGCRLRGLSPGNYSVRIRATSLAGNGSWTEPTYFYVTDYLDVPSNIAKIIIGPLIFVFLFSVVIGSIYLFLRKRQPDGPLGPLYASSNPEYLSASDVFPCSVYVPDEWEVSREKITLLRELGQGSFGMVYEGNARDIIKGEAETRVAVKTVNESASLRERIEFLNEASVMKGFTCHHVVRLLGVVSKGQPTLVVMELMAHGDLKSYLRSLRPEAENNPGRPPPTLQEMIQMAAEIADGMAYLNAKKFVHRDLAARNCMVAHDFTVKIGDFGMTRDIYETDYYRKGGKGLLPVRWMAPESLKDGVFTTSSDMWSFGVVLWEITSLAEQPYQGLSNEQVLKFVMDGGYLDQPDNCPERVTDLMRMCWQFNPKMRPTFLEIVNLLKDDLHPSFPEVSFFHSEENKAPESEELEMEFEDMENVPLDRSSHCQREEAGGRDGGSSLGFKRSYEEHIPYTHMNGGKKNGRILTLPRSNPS

The target of test [3] is human Janus Kinase 2 (Jak2), JAK2 (gene 3717) (UniProt O60674). The experiment in a line: NVS_ENZ_hJak2: NovaScreen (NVS) Enzymatic Assay for human Janus Kinase 2 (Jak2) (AID 2283169). In outline: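 Cell-free recombinant human JAK2 enzyme activity assay, fluorescence/electrophoretic mobility shift read 1 h after dosing. Screened in duplicate at 25 uM, then concentration-response up to 50 uM; activity as signal loss relative to DMSO.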
human Janus Kinase 2 (Jak2), JAK2 (gene 3717), sequence (O60674 whole entry, looked up): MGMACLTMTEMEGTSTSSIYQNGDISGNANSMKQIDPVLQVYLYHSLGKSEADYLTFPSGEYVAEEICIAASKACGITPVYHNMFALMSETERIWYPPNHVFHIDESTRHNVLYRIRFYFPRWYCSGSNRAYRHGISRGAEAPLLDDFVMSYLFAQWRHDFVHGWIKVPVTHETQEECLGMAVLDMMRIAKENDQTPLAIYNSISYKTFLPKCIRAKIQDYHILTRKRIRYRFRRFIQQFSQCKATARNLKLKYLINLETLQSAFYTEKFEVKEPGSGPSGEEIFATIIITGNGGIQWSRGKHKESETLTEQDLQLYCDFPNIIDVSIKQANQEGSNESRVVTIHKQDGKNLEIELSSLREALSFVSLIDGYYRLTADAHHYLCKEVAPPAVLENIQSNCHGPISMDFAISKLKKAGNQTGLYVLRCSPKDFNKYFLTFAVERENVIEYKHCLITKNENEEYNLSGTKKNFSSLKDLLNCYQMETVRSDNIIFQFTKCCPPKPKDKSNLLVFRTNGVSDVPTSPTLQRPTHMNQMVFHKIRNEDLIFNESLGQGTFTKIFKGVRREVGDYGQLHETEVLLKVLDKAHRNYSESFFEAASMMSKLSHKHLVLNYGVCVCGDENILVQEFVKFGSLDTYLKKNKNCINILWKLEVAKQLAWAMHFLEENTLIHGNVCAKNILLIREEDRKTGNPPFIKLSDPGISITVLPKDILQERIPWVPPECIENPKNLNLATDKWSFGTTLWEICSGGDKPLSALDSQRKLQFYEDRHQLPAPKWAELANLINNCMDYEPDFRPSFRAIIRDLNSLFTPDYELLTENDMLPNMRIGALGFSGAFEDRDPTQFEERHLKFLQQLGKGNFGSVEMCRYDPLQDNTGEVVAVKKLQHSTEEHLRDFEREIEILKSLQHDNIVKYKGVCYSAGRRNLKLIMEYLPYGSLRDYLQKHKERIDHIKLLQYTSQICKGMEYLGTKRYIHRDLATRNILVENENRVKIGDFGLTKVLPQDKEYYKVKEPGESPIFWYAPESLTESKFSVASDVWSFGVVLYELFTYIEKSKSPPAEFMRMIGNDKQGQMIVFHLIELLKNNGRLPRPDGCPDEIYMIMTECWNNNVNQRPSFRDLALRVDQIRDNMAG

Test [4] concerns the target human c-Jun N-terminal Kinases (JNK2), MAPK9 (gene 5601) (UniProt P45984). Briefly: NVS_ENZ_hJNK2: NovaScreen (NVS) Enzymatic Assay for human c-Jun N-terminal Kinases (JNK2) (AID 2283171). The method in brief:
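Cell-free recombinant human JNK2 activity assay; fluorescent substrate and product separated by electrophoretic mobility shift, read 1 h after dosing. Primary duplicate screen at 25 uM; actives run in concentration-response up to 50 uM, relative to DMSO.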

For test [5], the target named is human MET Proto-Oncogene, Receptor Tyrosine Kinase (MET), MET (gene 4233) (UniProt P08581). Briefly: NVS_ENZ_hMet: NovaScreen (NVS) Enzymatic Assay for human MET Proto-Oncogene, Receptor Tyrosine Kinase (MET) (AID 2283180). The method in brief: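 Cell-free MET kinase assay using recombinant protein and fluorescent substrate, with mobility-shift separation; read 1 h after dosing. Primary duplicate at 25 uM; actives in singleton concentration-response to 50 uM maximum. Signal loss versus DMSO.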
human MET Proto-Oncogene, Receptor Tyrosine Kinase (MET), MET (gene 4233), sequence (P08581 whole entry, looked up): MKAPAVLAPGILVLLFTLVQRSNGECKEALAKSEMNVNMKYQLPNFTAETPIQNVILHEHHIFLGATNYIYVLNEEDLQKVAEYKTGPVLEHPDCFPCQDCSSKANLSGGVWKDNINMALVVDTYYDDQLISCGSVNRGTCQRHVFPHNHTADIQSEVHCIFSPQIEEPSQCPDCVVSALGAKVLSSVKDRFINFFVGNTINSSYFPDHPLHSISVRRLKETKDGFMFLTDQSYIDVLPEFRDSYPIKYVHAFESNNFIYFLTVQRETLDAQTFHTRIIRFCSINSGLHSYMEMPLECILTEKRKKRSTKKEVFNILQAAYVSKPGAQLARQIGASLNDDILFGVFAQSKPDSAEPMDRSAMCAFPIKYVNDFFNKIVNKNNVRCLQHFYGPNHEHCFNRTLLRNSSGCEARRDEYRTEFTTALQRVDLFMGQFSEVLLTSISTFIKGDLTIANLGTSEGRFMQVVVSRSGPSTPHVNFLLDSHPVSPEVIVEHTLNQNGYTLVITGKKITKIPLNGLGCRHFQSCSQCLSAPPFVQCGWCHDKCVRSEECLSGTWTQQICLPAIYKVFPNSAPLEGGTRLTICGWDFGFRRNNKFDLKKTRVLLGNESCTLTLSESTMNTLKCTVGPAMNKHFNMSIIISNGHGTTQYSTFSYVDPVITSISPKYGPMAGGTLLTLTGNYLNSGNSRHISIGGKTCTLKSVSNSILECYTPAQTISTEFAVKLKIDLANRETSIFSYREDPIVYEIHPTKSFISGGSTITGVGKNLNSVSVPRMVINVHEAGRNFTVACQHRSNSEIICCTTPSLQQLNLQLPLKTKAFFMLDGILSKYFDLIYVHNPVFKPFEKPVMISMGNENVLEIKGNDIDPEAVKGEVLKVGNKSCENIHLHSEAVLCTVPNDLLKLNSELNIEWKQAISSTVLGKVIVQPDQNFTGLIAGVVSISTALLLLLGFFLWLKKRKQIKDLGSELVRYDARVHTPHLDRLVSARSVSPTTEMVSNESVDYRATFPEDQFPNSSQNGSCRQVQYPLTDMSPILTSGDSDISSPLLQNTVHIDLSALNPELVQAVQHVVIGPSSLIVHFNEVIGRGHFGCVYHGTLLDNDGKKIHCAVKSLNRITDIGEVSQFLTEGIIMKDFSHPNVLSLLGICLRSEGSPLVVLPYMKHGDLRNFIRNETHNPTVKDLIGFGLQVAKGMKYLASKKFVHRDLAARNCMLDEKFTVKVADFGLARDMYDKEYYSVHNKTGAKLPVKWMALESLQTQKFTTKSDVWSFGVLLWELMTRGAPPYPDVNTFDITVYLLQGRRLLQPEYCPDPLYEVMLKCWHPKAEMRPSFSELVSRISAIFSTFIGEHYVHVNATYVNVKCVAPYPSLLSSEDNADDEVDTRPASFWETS

SMILES strings stand for the structures. Results filed as inconclusive are left out. Calls of active or inactive are those of the source. The calls were made as follows: active = hit-call score of the fitted dose curve at least 0.9, where 1 is the maximum; inconclusive = response in the unintended direction; inactive = score below 0.9.

human c-Jun N-terminal Kinases (JNK2), MAPK9 (gene 5601), sequence (P45984 whole entry, looked up): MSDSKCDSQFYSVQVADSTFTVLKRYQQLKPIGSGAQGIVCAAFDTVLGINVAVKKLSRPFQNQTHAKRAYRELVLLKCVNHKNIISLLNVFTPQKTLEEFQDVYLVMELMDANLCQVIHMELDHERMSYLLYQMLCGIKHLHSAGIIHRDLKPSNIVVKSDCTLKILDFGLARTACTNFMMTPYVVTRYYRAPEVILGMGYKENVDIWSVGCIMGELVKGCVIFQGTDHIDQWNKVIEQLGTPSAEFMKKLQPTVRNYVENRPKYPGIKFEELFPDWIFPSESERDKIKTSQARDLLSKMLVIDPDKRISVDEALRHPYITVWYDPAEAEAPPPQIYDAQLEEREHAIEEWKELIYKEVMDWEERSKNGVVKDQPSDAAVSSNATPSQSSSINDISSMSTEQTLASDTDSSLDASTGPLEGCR

Regarding `ClCCOCCCl`, the outcome in test [1] was inactive.

For the compound `CCN(CC)N=O`, the compound was called inactive in test [1].

With `CCCCCCCCCCCCCN1CC(C)OC(C)C1` (stereo not drawn), the call in test [2] was inactive.

`c1ccc2c(c1)-c1cccc3cccc-2c13`: in test [2], the compound was classed as inactive.

`COc1cc(C=O)cc2c1[C@H](COC(N)=O)[C@]1(OC(C)=O)ON2C[C@H]2[C@@H]1N2C(C)=O`: the AC50 in test [3] was 6.08 nM (active).

On to `CCNS(=O)(=O)C(F)(F)C(F)(F)C(F)(F)C(F)(F)C(F)(F)C(F)(F)C(F)(F)C(F)(F)F`, for which the compound was called inactive in test [4] and in test [5].

On to `O=[N+]([O-])C(Br)(CO)CO`, for which, in test [5], the call was inactive.
